PubChem BioAssay AID1209 (Sanford-Burnham Center for Chemical Genomics, 2008)
The campaign covered roughly 190,000 compounds. About 810 (0.43%) were called active. Cut-off read from the data, not from the text of the source: active = inhibition above about 50%; inactive = the rest. The list comes from a sample in which actives are over-represented; it also holds similar structures and randomly drawn compounds.

Molecular target: Mannose-6-phosphate isomerase (Homo sapiens) (UniProt P34949)
Experiment: inhibitors of human PMI, primary screen, biochemical, fluorescence intensity, coupled assay (AID 1209);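 note: plate controls were DMSO vehicle for no effect and wells lacking substrate for full effect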
Settings: purified PMI enzyme, at 20 µM, stronger effect = higher value

Sequence of Mannose-6-phosphate isomerase (Homo sapiens) (P34949 whole entry, looked up): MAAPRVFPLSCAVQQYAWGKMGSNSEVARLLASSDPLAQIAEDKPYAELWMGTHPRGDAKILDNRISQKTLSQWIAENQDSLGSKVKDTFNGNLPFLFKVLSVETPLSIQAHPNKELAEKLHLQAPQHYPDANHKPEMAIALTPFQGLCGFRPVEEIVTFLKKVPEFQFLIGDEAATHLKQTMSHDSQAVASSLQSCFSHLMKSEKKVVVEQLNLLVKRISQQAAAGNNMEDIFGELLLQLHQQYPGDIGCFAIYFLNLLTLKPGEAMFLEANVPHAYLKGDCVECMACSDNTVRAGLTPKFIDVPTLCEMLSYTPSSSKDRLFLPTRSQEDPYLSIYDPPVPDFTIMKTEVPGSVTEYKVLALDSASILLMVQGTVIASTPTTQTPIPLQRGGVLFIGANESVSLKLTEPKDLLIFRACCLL

inhibition, inactive:
Cc1cc(C)cc(OCC(=O)Nc2cccc(-c3nc4ncccc4o3)c2)c1 -1%, CNc1ccc2nnc(C(F)(F)C(F)(F)C(F)(F)F)n2n1 -0.7%, CCCC(C(=O)O)N1C(=O)/C(=C2\C(=O)N(C)c3ccccc32)SC1=S (centres undefined) 16.5%, O=C(N/C(=C\c1cccc([N+](=O)[O-])c1)C(=O)N1CCOCC1)c1ccc([N+](=O)[O-])cc1 12.3%, CC1CCCN(S(=O)(=O)c2ccccc2[N+](=O)[O-])C1 (centres undefined) 9.5%, CN1c2ccsc2C(O)=C(C(=S)Nc2ccccc2)S1(=O)=O 19.6%, Cc1nc(C)c(C(=O)NNC(=O)c2ccc(Br)cc2)s1 6.9%, COc1cccc(-c2nc(CS(=O)(=O)CC(=O)Nc3cccc(C)c3C)c(C)o2)c1 7.1%, COC(=O)c1ccc2c(=O)n(-c3ccccc3)c(=S)[nH]c2c1 0.9%, Cc1ccccc1-c1cc(C(=O)Nc2sc(C)c(C)c2C(N)=O)c2ccccc2n1 19.7%, CCOC(=O)c1c(C)c(C(=O)NCc2ccccc2OC)c(C)n1C 11.8%, O=C(CCN1CCN(c2ccccc2F)CC1)Nc1ccccc1F -9.9%, c1ccc(C2=Nn3c(nnc3-c3n[nH]c4c3CCC4)SC2)cc1 8%, CN1/C(=N\O)c2cccc3cccc1c23 5.7%, COc1ccc(Cl)cc1N/C(N)=N/c1nc(CSc2ccc(C)cc2)cc(=O)[nH]1 3.7%, CCOC(=O)c1c(N)sn(-c2ccccc2)c1=S 14.9%, O=C(CCN1CCCCC1)c1ccc2c(c1)OCCO2 36.1%, CC(C)[C@H](NC(=O)c1ccccc1)C(=O)OCC(=O)N1CC(=O)Nc2ccccc21 14.2%, CC[N+](C)(CC)CC(O)COCC1COc2ccccc2O1 (centres undefined) 19.8%, CC(C)N(CC#CC(O)(c1ccccc1)c1ccccc1)CCO -9.6%, CCOc1ccc(CONS(=O)(=O)c2ccc(NC(C)=O)cc2)cc1Cl 16.3%, CCN(CC1COc2ccccc2O1)C(=S)Nc1ccccc1 (centres undefined) 11.9%, c1ccc2sc(NCC3CCCO3)nc2c1 (centres undefined) -11.7%, O=C(CCn1ccnc1)Nc1ccc2ccccc2c1 13.1%, COc1ccc(/C(N)=N/OC(=O)CSc2ccc(C)cc2)cc1OC 14.6%, Cc1ccc(C2CC(=O)N3CN(Cc4ccco4)CSC3=C2C#N)cc1 (centres undefined) 29.7%, CCOC(=O)C[n+]1c(C)sc2ccc(OC)cc21 3.3%, Oc1ccc2ccccc2c1/C=N/c1nccs1 39.6%, O=C(C1CCC(C(=O)N2CCc3ccccc32)CC1)N1CCc2ccccc21 (centres undefined) 3.2%, COC(=O)CNC(=O)Cn1cnc2sc(C)c(S(=O)(=O)N3CCC(C)CC3)c2c1=O -9%, CCOc1ccc(NC(=NCc2ccc3c(c2)OCO3)SC2CC(=O)N(c3ccccc3)C2=O)cc1 (centres undefined) -4.2%, O=C(O)CCC(=O)Nc1ccc(Cc2ccc(NC(=O)CCC(=O)O)c(O)c2)cc1O -9.3%, Cc1ccc2sc(C)[n+](CCO)c2c1 -7.8%, COCCN1C(=O)Cc2c1nc(N)c1c(N)nc(N3CCN(c4ccc(F)cc4)CC3)c(C#N)c21 40.2%, COc1cc(/C=C2\SC(=S)NC2=O)ccc1OS(=O)(=O)c1ccccc1 29.8%, CC(C)(C)C1CCC(=NNC(=O)c2ccccc2-n2cccc2)CC1 (centres undefined) 21%, Oc1ccc(/C=N/Nc2cc(N3CCCC3)nc(N3CCCC3)n2)cc1 32%, COC(=O)C1=C(C(=O)OC)SC2(S1)C(C(=O)OC)=C(C(=O)OC)SC1=C2c2cc(C)cc(C)c2NC1(C)C 18.1%, CCN(CC)S(=O)(=O)c1cccc(C(=O)N/N=C/c2cccc(O)c2O)c1 20%, O=C(CSc1nc2cc(Cl)ccc2s1)Nc1cccc(S(=O)(=O)N2CCOCC2)c1 15.2%, CC(Sc1nncn1C)C(=O)Nc1nnc(-c2ccccc2)s1 (centres undefined) 8.5%, CCCC(=O)n1nc(-c2cccnc2)nc1NCc1ccccc1 3.3%, CCOC(=O)Cn1nc(C)c([N+](=O)[O-])c1C -27.5%, CCOc1ccccc1-c1c2cc(O)c(=O)cc-2oc2cc(O)c(O)cc12 46.2%, COC(=O)c1c(NC(=S)Nc2cc(OC)c(Cl)cc2OC)sc2c1CCCCC2 25.1%, C/C=C/C(=O)N1c2ccccc2C(C)=CC1(C)C -2.5%, Cc1c(Nc2cc(N3CCOCC3)c3nonc3c2[N+](=O)[O-])c(=O)n(-c2ccccc2)n1C 19.4%

inhibition, active:
CCOC(=O)c1ccc(CC(=O)c2ccc(O)c(O)c2O)o1 75%, COc1cc2c(C#N)c(N3CCCCC3)nc(N)c2c(N)n1 66.7%, COc1ccc(NC(=O)c2ccc3c(c2)NC(=O)CS3)cc1S(=O)(=O)Nc1ccc(Br)cc1 54.5%, Cc1cc(=O)c2c(O)c(O)ccc2o1 77.7%, COc1cc(C(=S)NCc2ccccc2)cc(Br)c1O 68.6%, Cc1cc(C)c(Nc2cc(S(=O)(=O)O)c(N)c3c2C(=O)c2ccccc2C3=O)c(C)c1 91.5%, O=[N+]([O-])c1c(NCCO)cc(N2CCCCC2)c2nonc12 57.8%, CCN1C(=O)c2cccc3c(N)ccc1c23 64.7%, Cc1cc(C)cc(NC(=S)Nc2cccc3cnccc23)c1 66.2%, Cc1ccc([N+](=O)[O-])cc1-c1[nH]c(-c2ccc(O)c(O)c2)nc1-c1ccccc1 51.7%, COc1cc(C(=O)O/N=C2\C=CC(=O)C(C)=C2)cc(OC)c1OC 50.7%, Cc1ccc(-c2nnc(-c3ccc(NC(=O)c4ccco4)cc3)o2)cc1 75.9%
